# Screening data as filed in PubChem.
# Shown are actives, neighbours in structure and some others; about 31% of the full set was active somewhere.
# CYP2C19 inh – blocks human cytochrome P450 2C19; CYP2C19 Supersomes, luciferin-H EGE luminescence, 30 min; inhibition, % at 5 µM; actives 21% (n = 96,000); AID 778;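 active = CYP2C19 inhibition above a set limit at 5 µM in the primary screen, cut at about 50% in these data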;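 also: plate controls were negative control wells for no effect and 2.5 mM tranylcypromine positive control for full effect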
# Target sequence (P33261 whole entry, looked up): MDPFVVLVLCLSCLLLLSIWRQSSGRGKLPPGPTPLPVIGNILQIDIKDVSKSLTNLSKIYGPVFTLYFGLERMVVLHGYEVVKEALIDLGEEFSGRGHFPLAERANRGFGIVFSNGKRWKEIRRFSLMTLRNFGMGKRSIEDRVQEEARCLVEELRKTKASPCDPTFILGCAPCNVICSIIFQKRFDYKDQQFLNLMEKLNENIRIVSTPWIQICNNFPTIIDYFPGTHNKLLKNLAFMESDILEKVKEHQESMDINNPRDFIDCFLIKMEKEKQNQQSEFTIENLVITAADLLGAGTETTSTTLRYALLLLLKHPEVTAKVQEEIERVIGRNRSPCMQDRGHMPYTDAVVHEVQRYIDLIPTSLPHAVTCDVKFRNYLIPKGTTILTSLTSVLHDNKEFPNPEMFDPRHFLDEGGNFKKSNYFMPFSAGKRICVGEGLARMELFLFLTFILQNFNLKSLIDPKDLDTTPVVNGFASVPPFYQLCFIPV
# CYP2C9 activ – CYP2C9 (human) activation | AID 1024 | activation factor at 5 µM | recombinant CYP2C9, luciferin-H conversion, luminescence; active compounds read high; factor 1 = untreated enzyme, 0 = blocked | actives 1.4% (n = 96,000) | P11712;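 active = activation factor of 2 or more for CYP2C9 at a 5 µM dose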;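 also: 0 = sulfaphenazole-blocked wells and 1 = vehicle-only wells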
# CYP2C9 inhib – human CYP2C9 inhibition. P11712. CYP2C9 Supersomes, luciferin-H conversion, luminescence. inhibition, % at 5 µM. actives 20% (n = 96,000). AID 777;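 active = blocking of liver enzyme CYP2C9 beyond about 50% at 5 µM, limit read from the data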
# CYP2C19 act – increases human CYP2C19 enzyme activity. activation factor at 5 µM. AID 1025. 96,000 tested, under 10 active. recombinant CYP2C19, luciferin-H EGE luminescence; active compounds read high; 0 = fully inhibited enzyme, 1 = untreated enzyme. P33261;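 active = activation factor of at least 2 at 5 µM in the primary screen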;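 also: 0 = wells with 2.5 mM tranylcypromine and 1 = vehicle-only wells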
# PLAP act – activates human placental alkaline phosphatase; P05187; purified PLAP enzyme, luminescent substrate read-out; active compounds read high; activation fold at 20 µM; actives 1.2% (n = 96,000); AID 696; in the data active = activation fold above about 2
# * marks the source's active call; other numbers are inactive results.
SMILES,CYP2C19 inh,CYP2C9 activ,CYP2C9 inhib,CYP2C19 act,PLAP act
O=C1CC(c2ccco2)Cc2nc(Nc3ccc(F)cc3)ncc21 (stereo not given),56*,0.4,59*,0.4,1.1
O=Cc1c(N2CCCCCC2)nc2ccccn2c1=O,48,1,1,0.5,1
CSCC[C@H](NC(=O)OC(C)(C)C)C(=O)N1CCC(C(=O)N[C@@H](C)C(=O)O)CC1,4,1,-1,1,1.2
CCOC(=O)CCc1c(C)c2ccc(OCC)c(C)c2oc1=O,25,0.9,14,0.7,0.9
S=C(NCc1ccco1)N1CCN(Cc2ccc(Cl)cc2Cl)CC1,23,0.6,42,0.8,1.1
Cn1nc(-c2ccc(Cl)cc2)nc2c(=O)n(C)c(=O)nc1-2,98*,0.1,93*,0,0.9
O=C(Cn1nnc(-c2ccc(S(=O)(=O)N3CCCC3)cc2)n1)NCC1CCCO1 (stereo not given),26,0.3,70*,0.7,1
CN(C)c1ccc(NC(=O)CSc2nc3ccccc3c(=O)n2C2CCCCC2)cc1,24,0.3,69*,0.8,1.4
Cc1c(C(=O)N2CC(C)OC(C)C2)oc2ccccc12 (stereo not given),17,1.6,-64,0.8,1.2
O=C(c1ccco1)N1CCN(S(=O)(=O)c2ccc(S(=O)(=O)NC3CCCCC3)cc2)CC1,11,0.6,45,0.9,1
O=C(O)C1C2C=CC(C2)C1C(=O)Nc1ccc(C(=O)N2CCCCC2)c(Cl)c1 (stereo not given),0,1.2,-23,1,1.1
CCOC(=O)c1nn(-c2ccccc2)c(C)c1C(C)=O,100*,0.8,17,0,1.1
CCC(C)NC(=O)c1ccccc1NC(=O)COc1ccc(OC)cc1 (stereo not given),51*,0.3,73*,0.5,0.7
O=C(CSc1nc2c(sc3ccccc32)c(=O)n1Cc1ccco1)NCC1CCCO1 (stereo not given),51*,0.3,68*,0.5,1.1
O=C(N/N=C/c1cccc(Oc2ccccc2)c1)c1ccccc1Br,30,0.4,63*,0.7,0.9
CC(C)(C)NC(=O)CCC1COc2ccccc2O1 (stereo not given),33,0.8,21,0.7,0.8
COc1cc(OC)c(NC(=O)CCNS(=O)(=O)c2cc(Br)cnc2N)cc1Cl,36,0.1,94*,0.6,1.1
COc1cc(CNCc2ccccn2)ccc1OCC(N)=O,8,1,-3,0.9,1.1
CCOc1ccc2[nH]c(=O)c(C(c3nnnn3Cc3ccco3)N3CCC(C)CC3)cc2c1 (stereo not given),62*,0.6,40,0.4,1.1
O=C(NCc1ccc2c(c1)OCO2)C1CCCN(S(=O)(=O)c2cccc3nonc23)C1 (stereo not given),14,0.4,64*,0.9,1.1
CCOC(=O)c1sc2nc(CC(=O)OC)nc(N3CCN(c4ccccn4)CC3)c2c1C,68*,0.2,85*,0.3,1.3
CC1(C(=O)NC2CCCCC2)CCC(=O)N1Cc1cccs1 (stereo not given),18,1.5,-46,0.8,1.1
O=C(NS(=O)(=O)c1ccc2c(c1)OCCO2)c1ccccc1,-7,0.4,58*,1.1,1.1
NC(=O)c1c(NC(=O)c2ccccc2)sc2c1CCc1ccccc1-2,7,1.1,-7,0.9,0.9
COC(=O)c1cc(OC)c(OC)cc1NC(=S)N1CCC(C(N)=O)CC1,-9,1.2,-19,1.1,1.3
SMILES,CYP2C19 inh,CYP2C9 activ,CYP2C9 inhib,CYP2C19 act,PLAP act
Cc1cc(C(=O)N2CCN(C(c3ccccc3)c3ccccc3)CC2)no1,42,0.7,35,0.6,1.4
COc1ccc(N2CCN(C(=O)CSc3nnnn3-c3ccc4c(c3)OCCO4)CC2)cc1,30,0.8,18,0.7,1.7
COC(=O)c1ccc2c(c1)S(=O)(=O)NC(=NCc1ccco1)S2,22,1.2,-22,0.8,0.9
Cc1nn2c(N3CCOCC3)c3c(nc2c1-c1ccccc1)CCCC3,-8,0.2,77*,1.1,1.5
COc1cc(NC(=O)Cc2c(C(=O)O)[nH]c3ccccc23)cc(OC)c1OC,20,0.8,23,0.8,1.1
CCN(CC)c1ccc(NC(=O)C2CCCN(S(=O)(=O)c3cnc[nH]3)C2)c(C)c1 (stereo not given),4,0.8,22,1,1.6
CC(=O)Nc1cc(NC(C)=O)cc(C(=O)OCC(=O)N2CC(C)OC(C)C2)c1 (stereo not given),-10,0.9,6,1.1,1.1
COc1ccccc1OCCCn1cc(C#N)c2ccccc21,100*,0,95*,0,0.9
CCCCCn1c(N)c(C#N)c2nc3ccccc3nc21,62*,0.8,22,0.4,1
